Compound activity from PubChem.
G9a inh-1: qHTS Assay for Inhibitors of Histone Lysine Methyltransferase G9a | AID 504332, 2011 | 350,000 tested, 8.8% active | G9a H3K9 monomethylation, AlphaScreen, 2 h | Histone-lysine N-methyltransferase EHMT2 (Homo sapiens), Q96KQ7 | Potency, µM (doses to about 102 µM), for the others: top-dose activity, negative = inhibition, most hits filed as inhibitors; further: potency means the concentration at half of the fitted maximal effect; on the % scale 0 is the no-effect control and ±100 the full control effect; nearly all actives have a fitted effect of over 75% in size
Target sequence (Q96KQ7 913-1193 limits assumed): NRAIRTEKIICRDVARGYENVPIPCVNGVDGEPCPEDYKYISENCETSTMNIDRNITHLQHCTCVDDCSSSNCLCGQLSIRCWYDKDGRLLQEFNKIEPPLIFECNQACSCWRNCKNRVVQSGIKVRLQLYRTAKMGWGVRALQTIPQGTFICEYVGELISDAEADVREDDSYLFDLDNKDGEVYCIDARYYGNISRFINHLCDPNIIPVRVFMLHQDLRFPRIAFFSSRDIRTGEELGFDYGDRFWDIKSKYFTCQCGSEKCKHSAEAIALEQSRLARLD
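G9a (20 nM) was preincubated 15 min with compound, then reacted 2 h at room temperature with 500 nM biotin-H3K9 peptide and 20 µM SAM. Monomethyl-H3K9 detected by AlphaScreen using anti-H3K9me1 antibody.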
L3MBTL1 block: qHTS Assay for the Inhibitors of L3MBTL1; AlphaScreen L3MBTL1–H3K9me1 peptide binding; Potency, µM (top dose mostly 57.1 µM), without a hit: top-dose activity, negative = inhibition, hits mostly inhibitors; 230,000 tested, 0.66% active; further: potency means the concentration at half of the fitted maximal effect; on the % scale 0 is the no-effect control and ±100 the full control effect; nearly all actives have a fitted effect of over 60% in size
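L3MBTL1 50 nM + b-AHA-H3(1-15)K9me1 75 nM, 30 min RT; compound added, 30 min RT; streptavidin donor/Ni-chelate acceptor beads 10 ug/mL each final, 30 min RT dark; AlphaScreen read.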
HP1b chromo inh: HTS for Inhibitors of HP1-beta Chromodomain Interactions with Methylated Histone Tails; Chromobox protein homolog 1 (Homo sapiens), P83916; AlphaScreen HP1-beta / biotin-H3K9me3 peptide binding; Potency, µM (top dose mostly 114 µM), without a hit: top-dose activity change, negative = inhibition, hits mostly inhibitors; 390,000 tested, 0.56% active; AID 540317, 2011; further: potency means the concentration at half of the fitted maximal effect; nearly all actives have a fitted effect of over 70% in size
Target sequence (P83916 whole entry, looked up): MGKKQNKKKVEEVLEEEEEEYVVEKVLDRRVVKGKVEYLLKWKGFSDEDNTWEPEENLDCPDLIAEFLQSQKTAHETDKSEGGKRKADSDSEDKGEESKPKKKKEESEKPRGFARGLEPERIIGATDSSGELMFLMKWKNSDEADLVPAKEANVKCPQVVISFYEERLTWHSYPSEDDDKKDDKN
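HP1-beta protein (50 nM final) preincubated 30 min at room temperature with biotinylated H3(1-18)K9me3 peptide (50 nM) in PBS pH 7.4, 0.01% Tween-20, then compound added for 30 min. AlphaScreen streptavidin donor/nickel chelate acceptor beads (10 ug/mL final), 30 min dark, luminescence read.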
JMJD2A Tudor: qHTS Assay for Inhibitors of JMJD2A-Tudor Domain; Lysine-specific demethylase 4A (Homo sapiens), O75164; 390,000 tested, 4.4% active; AlphaScreen JMJD2A-Tudor / H3K4me3 peptide binding; Potency, µM (highest dose often 114 µM), for inactives: at the top dose activity change, negative = inhibition, usual class: inhibitors; further: potency means the concentration at half of the fitted maximal effect; on the % scale 0 is the no-effect control and ±100 the full control effect; nearly all actives have a fitted effect of over 50% in size
BAZ2B block: qHTS Assay for Inhibitors of BAZ2B. 360,000 tested, 4.4% active. AlphaScreen BAZ2B-H3K14Ac peptide displacement. Bromodomain adjacent to zinc finger domain protein 2B (Homo sapiens), Q9UIF8. Potency, µM (top dose mostly 114 µM), inactives show at the top dose activity change, negative = inhibition, hits mostly inhibitors; further: potency means the concentration at half of the fitted maximal effect; on the % scale 0 is the no-effect control and ±100 the full control effect; nearly all actives have a fitted effect of over 60% in size
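AlphaScreen luminescence quantifies BAZ2B engagement of H3K14Ac peptide; the protein and biotinylated peptide are both at 50 nM final, buffer PBS pH 7.4 with 0.01% Tween-20, all steps at room temperature.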
Sfp PPTase inh: qHTS Assay for Inhibitors of Bacillus subtilis Sfp phosphopantetheinyl transferase (PPTase) | 4'-phosphopantetheinyl transferase ffp (Bacillus subtilis), Q9F4F7 | Biochemical Sfp PPTase activity, qHTS | Potency, µM, for inactives: largest response in the series, negative = inhibition, most hits filed as inhibitors | 310,000 tested, 3.5% active;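 further: the enzyme is Sfp with the accession as filed and its product quenches rhodamine fluorescence; potency means the concentration at half of the fitted maximal effect; 0% = enzyme reaction without inhibitor and -100% = no enzyme wells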
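With Hepes-Na pH 7.6 buffer containing 10 mM MgCl2, Sfp (15 nM) modified BHQ-2-YbbR (12.5 uM) using rhodamine-CoA (5 uM). Two reads 30 minutes apart at 525/598 nm yielded each well's rate.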
G9a inh-2: qHTS Assay for Inhibitors of Histone Lysine Methyltransferase G9a: Hit Confirmation; G9a H3K9 monomethylation, AlphaScreen, 2 h; Potency, µM, most hits filed as inhibitors; 370 tested, 89% active; AID 588344, 2011; shares compounds with JMJD2A Tudor; further: potency means the concentration at half of the fitted maximal effect; nearly all actives have a fitted effect of over 65% in size
RGS4 confirm: qHTS for Inhibitors of Regulator of G Protein Signaling(RGS) 4: Hit Validation | shares compounds with JMJD2A Tudor | AID 602388, 2012 | 25 tested, 80% active | RGS4 GAP activity, Transcreener GDP fluorescence polarization | Potency, µM, usual class: inhibitors
Target sequence (P49798 whole entry, looked up): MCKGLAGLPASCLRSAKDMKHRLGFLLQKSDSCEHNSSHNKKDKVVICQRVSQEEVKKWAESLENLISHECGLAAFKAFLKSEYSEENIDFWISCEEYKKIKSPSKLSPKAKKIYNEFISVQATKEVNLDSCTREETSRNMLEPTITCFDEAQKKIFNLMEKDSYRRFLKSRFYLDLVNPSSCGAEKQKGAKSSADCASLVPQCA
Numbers without * were called inactive; ? = inconclusive; / = no result given; [ ] = remark or other dose. The list is not random: actives were taken first. Their share in the collection is about 12%. The call rests on the fitted dose curve; in most records, active means well fitted curve in the direction sought with a large enough effect; inconclusive means small, poorly fitted or top-dose-only effect, or another doubt; inactive means no such curve, though single readings can be large; an effect the other way counts as inactive or inconclusive.

SMILES	G9a inh-1	L3MBTL1 block	HP1b chromo inh	JMJD2A Tudor	BAZ2B block	Sfp PPTase inh	G9a inh-2	others
O=S(O)CO	/	/	/	/	/	2.2%	/
Cn1c(SCC(=O)NC(C)(C)C)nnc1-c1cccc(NC(=O)c2ccccc2F)c1	?	/	16.2%	?	7.2%	7.6%	1.42*
Cc1ccc(N2NC3(CCN(C(N)=O)CC3)NC2=O)cc1	0.708µM*	3.8%	30.7%	-16.7%	-19.2%	-11.7%	39.8*
Cc1cc2n(n1)SC(Nc1cccc3ccccc13)N2 (stereo not given)	0.631µM*	-10.8%	-5.6%	50.1µM*	-1.8%	-12.1%	0.71*
O=c1[nH]c2cc3c(cc2cc1CN(Cc1cccs1)Cc1nnnn1Cc1ccco1)OCCO3	?	?	-24.1%	?	/	20µM*	/	RGS4 confirm=9.47*
COC(=O)Cc1sc(-c2ccccn2)nc1-c1ccccc1	2.24µM*	14.6%	?	-26.2%	9.6%	22.4µM*	5.02*
CN(C)c1ccc(NC(=O)CN2CCN(S(=O)(=O)c3cc(Cl)ccc3Cl)CC2)cc1	1.41µM*	/	?	?	35.5µM*	-1.9%	4.47*
CCOC(=O)N1CCc2c(sc(NCc3cccs3)c2C(=O)Nc2cc(OC)ccc2OC)C1	1.58µM*	/	?	3.16µM*	-38.0%	/	1.15*
O=C(c1ccncc1)N1CCC[C@@]2(CCN(c3ccccc3)C2)C1	-17.8%[12.7 µM]	/	/	/	/	6.0%	/
CCCOc1ccc(C(=O)Nc2ccc(N(C)C)cc2)cc1	?	/	12.2%	-26.7%	-30.0%	10.0%	1*
COc1ccccc1NC(=O)C(C)N(C)CC(=O)Nc1cccc2ccccc12 (stereo not given)	/	4.1%	27.7%	-18.5%	/	/	/
O=C(CSc1cccc[n+]1[O-])N1CCCCCC1	-31.9%	4.3%	16.5%	-6.6%	-1.1%	0.5%	/
CC(=O)Nc1ccc(OCC(=O)N2CCC(Cc3ccccc3)CC2)cc1	2.4%	/	6.1%	-11.7%	-15.9%	-7.0%	/
CCc1ccc(NC(=O)NCC2CCN(c3ccc(OC)cc3)C2)cc1 (stereo not given)	?	/	3.6%	-33.8%	-36.2%	10.4%	0.893*
CCOc1ccc(NC(=O)NCC2CCN(c3ccc(OC)cc3)C2)cc1 (stereo not given)	1µM*	/	-15.6%	-33.8%	-6.5%	-7.6%	1.12*
Cc1nc2sc3c(c2c(=O)[nH]1)CCCC3	31.9%	-4.5%	27.1%	-11.9%	-2.0%	21.7%	/
Cc1ccc(-n2ncc3c(=O)[nH]c(SCC(=O)N4CCOCC4)nc32)cc1	-48.7%	3.4%	14.4%	-3.0%	-3.2%	25.9%	/
O=C(O)CCC(=O)Nc1ccc(N2CCCCCC2)cc1	0.891µM*	-6.8%[11.4 µM]	7.0%	-35.1%	?	22.4µM*	0.71*
Cc1ccc(CNc2ccc(N3CCOCC3)cc2)s1	?	/	?	50.1µM*	44.7µM*	-11.7%	10*
O=[N+]([O-])c1ccc(Oc2ccc(Oc3ccc(C(F)(F)F)cn3)cc2)nc1	9.5%	-14.7%	15.4%	-12.5%	-18.7%	4.4%	/
CC(C)OCc1ccc(C(=O)N2CCN(S(=O)(=O)c3ccc(Br)s3)CC2)cc1	?	1.3%	57.5%	-0.3%	-4.7%	/	44.7*
CCOC(=O)N1CCc2c(sc(NCc3cccs3)c2C(=O)Nc2ccc(OC)cc2OC)C1	2.82µM*	/	-18.6%	3.16µM*	?	/	3.63*
N#Cc1nc(N)nc(N2CCCCC2)n1	/	/	13.9%[57 µM]	-11.5%[57.1 µM]	/	/	/
Cc1ccc(CNC(=O)CN2C(=O)COc3ccc(S(=O)(=O)N4CCC(C)CC4)cc32)cc1	?	/	41.0%	-5.0%	0.1%	/	?
O=C(/C=C1\SC(=O)NC1=O)Nc1ccc(F)cc1	0.1%	/	15.8%	-11.7%	-15.9%	-16.2%	/
SMILES	G9a inh-1	L3MBTL1 block	HP1b chromo inh	JMJD2A Tudor	BAZ2B block	Sfp PPTase inh	G9a inh-2	others
CC(=O)Nc1ccc(/C=N/NC(=O)c2cc(-c3ccco3)nc3ccccc23)cc1	/	2.6%	14.7%	-10.2%	-6.6%	7.7%	/
c1ccc(-c2ccc(N3CCCC4(CCNCC4)C3)cc2)cc1	-46.2%[12.7 µM]	/	/	/	/	28.2µM*	/	RGS4 confirm=26.7*
O=C(CN1CCN(c2ccc(F)cc2)CC1)N1CCC(Cc2ccccc2)CC1	?	/	?	11.2µM*	35.5µM*	-20.8%	15.9*
CCOc1ccccc1NC(=O)c1c(NC(=O)c2cccc(C)c2)sc2c1CCCC2	0.9%[59 µM]	/	41.4%	2.0%	2.5%	/	/
COc1ccc(C(=O)Nc2ccc(N3CCCC3)cc2)cc1	1.58µM*	/	?	-4.1%[11.4 µM]	-37.6%	79.4µM*	1.26*
O=S(=O)(NCCCCCCc1ccccc1)c1cccc2c(Cl)cccc12	/	/	/	/	/	-15.8%	/
CC(=O)Nc1ccc(S(=O)(=O)NCCNS(=O)(=O)c2ccc(NC(C)=O)cc2)cc1	?	7.6%	23.0%	-21.3%	7.0%	2.1%	/
COc1ccc(N2CCC(CNS(=O)(=O)c3cccc(C(F)(F)F)c3)C2)cc1 (stereo not given)	?	?	?	39.8µM*	10µM*	-22.8%	0.448*
Cn1c(SCC(=O)Nc2ccc3c(c2)oc2ccccc23)nnc1-c1ccccc1	2µM*	/	-2.4%	?	0.8%	-6.0%	7.08*
O=C(CSc1nnc2c(n1)[nH]c1ccccc12)Nc1ccc2c(c1)OCO2	1.78µM*	/	-1.4%	-18.5%	-33.2%	44.7µM*	1.59*
CC(C)c1ccc(N2C(=O)N(Cc3ccccc3Cl)c3ccccc3S2(=O)=O)cc1	2.3%[59 µM]	/	60.3%	-3.3%	-9.5%	/	/
CCCC(c1nnnn1C1CCCC1)N1CCN(C(=O)c2ccco2)CC1 (stereo not given)	?	6.0%	3.7%	?	?	4.8%	/
COc1cccc(N2CCN(S(=O)(=O)c3ccc4c(c3)N(C(C)=O)CCO4)CC2)c1	4.5%	/	7.9%	-26.5%	-24.8%	13.4%	/
